# CtBP-E1A inh: qHTS Assay for Inhibitors of the CtBP/E1A Interaction; CtBP / adenovirus E1A interaction (AlphaScreen); AlphaScreen GST-E1A/His-CtBP binding, 1536-well; active compounds read low; activity change, % (concentration not given with the values); 0.49% of 340,000 active; AID 651724, 2012; in the data active means activity change below about -65%; inconclusive means mostly about -30% to -63%; further: on the % scale 0 is the no-effect control and ±100 the full control effect
#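 In 5 uL wells, 23 nL compound meets equimolar GST-E1A and His-CtBP (5X stock 125 nM each) for 2 h, 37 °C. Beads (5X, 50 ug/mL) then 1 h, 37 °C, dark.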
# BAZ2B inh: qHTS Assay for Inhibitors of BAZ2B. AID 504333, 2011. Potency, µM (series often up to 114 µM), without a hit: top-dose activity change, negative = inhibition, actives largely listed as inhibitors. AlphaScreen BAZ2B-H3K14Ac peptide displacement. 4.4% of 360,000 active. Bromodomain adjacent to zinc finger domain protein 2B (Homo sapiens), Q9UIF8; further: potency means the concentration at half of the fitted maximal effect; on the % scale 0 is the no-effect control and ±100 the full control effect; nearly all actives have a fitted effect of over 60% in size
#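 BAZ2B 50 nM plus b-H3(5-23)K14Ac 50 nM, PBS pH 7.4/0.01% Tween-20, 30 min RT; compound added (max 110 uM), 30 min RT; streptavidin donor/Ni-chelate acceptor beads 10 ug/mL final, 20 min dark; AlphaScreen read.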
# G9a block: qHTS Assay for Inhibitors of Histone Lysine Methyltransferase G9a. G9a H3K9 monomethylation, AlphaScreen, 2 h. Potency, µM (series often up to 102 µM), without a hit: at the highest dose activity, negative = inhibition, actives largely listed as inhibitors. 8.8% of 350,000 active; further: potency means the concentration at half of the fitted maximal effect; on the % scale 0 is the no-effect control and ±100 the full control effect; nearly all actives have a fitted effect of over 75% in size
#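 Signal arises when biotinylated H3K9 peptide, once monomethylated, bridges streptavidin donor and antibody-captured acceptor beads. Enzyme at 20 nM was preincubated 15 min with test compounds; peptide 500 nM and SAM 20 uM then reacted for 2 h.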
# JMJD2A Tudor: qHTS Assay for Inhibitors of JMJD2A-Tudor Domain; Lysine-specific demethylase 4A (Homo sapiens), O75164; AlphaScreen JMJD2A-Tudor / H3K4me3 peptide binding; Potency, µM (doses to about 114 µM), for the others: top-dose activity change, negative = inhibition, usual class: inhibitors; 4.4% of 390,000 active; further: potency means the concentration at half of the fitted maximal effect; on the % scale 0 is the no-effect control and ±100 the full control effect; nearly all actives have a fitted effect of over 50% in size
# Six1-Eya2 inh: qHTS Assay for Inhibitors of the Six1/Eya2 Interaction; 0.56% of 360,000 active; activity change, % (no concentration beside the values); AlphaScreen GST-Six1/His-Eya2 binding, biochemical; active compounds read low; Homeobox protein SIX1 (Homo sapiens) + Protein phosphatase EYA2 (Homo sapiens), …; AID 651725, 2012; in the data active means activity change below about -65%; inconclusive means mostly about -30% to -63%; further: on the % scale 0 is the no-effect control and ±100 the full control effect
# Target sequence (O00167 whole entry, looked up): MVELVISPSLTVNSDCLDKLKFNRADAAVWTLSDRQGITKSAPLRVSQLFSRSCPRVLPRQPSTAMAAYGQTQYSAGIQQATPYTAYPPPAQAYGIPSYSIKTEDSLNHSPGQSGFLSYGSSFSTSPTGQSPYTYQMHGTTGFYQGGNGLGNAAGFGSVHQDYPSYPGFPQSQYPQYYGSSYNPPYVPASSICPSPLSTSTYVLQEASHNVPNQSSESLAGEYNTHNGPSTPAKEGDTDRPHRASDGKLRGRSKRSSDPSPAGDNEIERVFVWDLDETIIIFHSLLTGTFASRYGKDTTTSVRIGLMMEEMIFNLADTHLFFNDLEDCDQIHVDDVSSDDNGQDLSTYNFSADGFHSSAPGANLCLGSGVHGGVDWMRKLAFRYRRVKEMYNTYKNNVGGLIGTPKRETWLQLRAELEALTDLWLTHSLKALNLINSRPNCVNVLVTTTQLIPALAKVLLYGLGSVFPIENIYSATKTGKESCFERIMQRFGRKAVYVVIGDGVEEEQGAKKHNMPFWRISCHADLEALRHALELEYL
# Target sequence (Q15475 whole entry, looked up): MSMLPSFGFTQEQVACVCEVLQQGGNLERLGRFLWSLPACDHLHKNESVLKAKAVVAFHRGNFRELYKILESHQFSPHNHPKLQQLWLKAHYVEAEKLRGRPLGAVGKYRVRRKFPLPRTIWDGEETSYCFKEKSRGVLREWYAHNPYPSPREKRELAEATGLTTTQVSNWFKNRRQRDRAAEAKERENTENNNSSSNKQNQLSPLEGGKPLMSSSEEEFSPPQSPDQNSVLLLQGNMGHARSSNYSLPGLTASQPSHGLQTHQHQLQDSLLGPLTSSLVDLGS
#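 GST-Six1 + His-Eya2 (5X stock: 250/500 nM); Tris pH 8.0, 300 mM NaCl, 0.05% BSA, 0.02% Tween 20; GSH donor/Ni acceptor beads; 1 h 37 °C dark; AlphaScreen readout.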
# HP1b binding inh: HTS for Inhibitors of HP1-beta Chromodomain Interactions with Methylated Histone Tails; Chromobox protein homolog 1 (Homo sapiens), P83916; 0.56% of 390,000 active; AlphaScreen HP1-beta / biotin-H3K9me3 peptide binding; Potency, µM (top dose mostly 114 µM), for the others: top-dose activity change, negative = inhibition, actives largely listed as inhibitors; further: potency means the concentration at half of the fitted maximal effect; nearly all actives have a fitted effect of over 70% in size
#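 HP1-beta protein (50 nM final) preincubated 30 min at room temperature with biotinylated H3(1-18)K9me3 peptide (50 nM) in PBS pH 7.4, 0.01% Tween-20, then compound added for 30 min. AlphaScreen streptavidin donor/nickel chelate acceptor beads (10 ug/mL final), 30 min dark, luminescence read.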
# Numbers without * were called inactive; u = inconclusive; x = no result shown; ! = a repeat was not active; [ ] = dose if it differs, or a comment. A selection: hits, their analogues and other compounds. The true share with any hit is near 10%. Unless noted, the call rests on the fitted dose curve; in most records, active means well fitted inhibition curve with a large enough effect; inconclusive means small, poorly fitted or top-dose-only effect; inactive means no such curve, though single readings can be large or run the other way.
SMILES,CtBP-E1A inh,BAZ2B inh,G9a block,JMJD2A Tudor,Six1-Eya2 inh,HP1b binding inh
C=CCOC(=O)Nc1c(C(=O)OC)[nH]c2ccccc12,-14,-26%,50µM*,7%,-25,43%
O=C(CC1CCOCC1)Nc1ccc(Cl)c(Cl)c1,-12,-15%,40µM*,0%,-17,26%
Cc1c(C(=O)NCc2ccccc2Cl)sc2nc3n(c(=O)c12)CCCC3,x,-29%,u,-18%,x,11%
O=C(C[C@H]1CC[C@@H]2[C@H](COC[C@@H](O)CN2Cc2cccc(F)c2)O1)NCC1CCCCC1,5,x,x,x,-2,x
CC(C)c1ccc(NC(=O)CN2C(=O)c3cccc4cccc2c34)cc1,x,-2%,0%[59 µM],8%,x,27%
CC(C)Nc1nc(NCc2ccccc2)c2sccc2n1,-24,x,x,x,12,x
COc1ccc(N2CCN(C(CNC(=O)c3ccco3)c3ccco3)CC2)cc1 (centres undefined),-17,-8%,28µM*,-19%,-3,-15%
COc1ccc(CCC(=O)NNC(=O)Nc2ccc(C(C)C)cc2)cc1,-2,-1%,x,-10%,0,40%
CCOc1ccc2nc(NC(=O)CN3CCN(CC)CC3)sc2c1,x,-5%,45µM*,-8%,-2,16%
Cc1ccc(NC(=S)NNC(=S)NC2CCCCC2)cc1,-3,-14%,u,u,-6,-14%
O=C(O)CNC(=O)CC1S/C(=N/N=C2\CSC(=O)N2)NC1=O (centres undefined),x,6.3µM*,-27%,7.1µM*,-93*,58%
CCOC(=O)C1(C)CCCCCN1C(=O)c1ccc(N(C)C)cc1 (centres undefined),-12,x,x,x,3,x
C=CC(C)(C)c1c2occc2c(O)c2ccc(=O)oc12,0,x,x,-27%,-5,8%
CCOC(=O)C1CCCN(S(=O)(=O)c2ccc3[nH]c(=O)ccc3c2)C1 (centres undefined),x,1%,13%[59 µM],-2%,x,29%[57 µM]
C(=N\n1cnnc1SCc1ccccc1)/c1ccco1,8,0%,56µM*,-23%,0,26%
Cc1csc(CN(C)C(=O)CC2C(=O)NCCN2Cc2ccc(Cl)c(F)c2)n1 (centres undefined),3,-22%,40µM*,-10%,3,40%
N#CCCN1CCN(S(=O)(=O)c2ccc(C#N)cc2)CC1,-3,3%,-20%,-5%,12,16%
CCc1ccc(-c2csc3[n+]2CCN3C(C)=O)cc1,7,u,11µM*,-36%,-1,7%
CCc1nnc(NS(=O)(=O)c2ccc(N=Cc3c(C)[nH]n(-c4ccc(C)c(C)c4)c3=O)cc2)s1,u,50µM*,-49%,-31%,u,-8%
COc1ccc(N2CCn3c2nc2c3c(=O)n(CCc3ccccc3)c(=O)n2C)c(OC)c1,x,-1%,u,x,x,x
COc1cccc(/C=N/Nc2ncnc(Cl)c2N)c1O,-79*,7.9µM*,54%[59 µM],-27%,-88*,32%
COc1ccc2c(CN3CCCC3)cc(=O)oc2c1,5,x,x,x,1,x
COc1ccccc1-c1nc(C#N)c(N2CCN(Cc3ccccc3)CC2)o1,u,28µM*,u,u,u,14µM*
O=C(NN1CCOCC1)c1ccccc1,-11,-15%,40%,-5%,-6,23%
COc1cc(/C=C/C(=O)OCC(=O)NCCC2=CCCCC2)cc(OC)c1OC,-2,x,x,-3%,-2,35%
SMILES,CtBP-E1A inh,BAZ2B inh,G9a block,JMJD2A Tudor,Six1-Eya2 inh,HP1b binding inh
C/C(=N\N=c1/sc2ccccc2n1C)c1ccc(N2CCOCC2)cc1,-1,-35%,7.9µM*,-24%,-13,-19%
CCN(CC)c1ccc(NC(=O)c2cccn2-c2nnc(N3CCCCC3)s2)c(C)c1,x,32µM*,u,50µM*,x,u
Cc1c(NC(=O)CN2CC(C)OC(C)C2)c(=O)n(-c2ccccc2)n1C (centres undefined),5,20µM*,16µM*,11µM*!,9,56µM*!
CCOC(=O)c1c(NC(C)=O)sc2c(O)c(CN3CCN(CC)CC3)ccc12,25,u,25µM*,u,-4,-6%
Cc1cc(NC(=O)CN2CCCCC2)no1,-3,56µM*,u,u,-5,u
Clc1ccc(CSc2ccc(-c3ccco3)nn2)cc1,7,5%,-46%,4%,0,23%
COC(=O)c1c(C)[nH]c(C(=O)OCC(=O)N2c3ccccc3NC(=O)C2(C)C)c1C,-7,-10%,22%[59 µM],-12%[57.1 µM],-6,51%
CCc1ccc(NC(=O)C2CCN(S(=O)(=O)c3ccc4[nH]c5c(c4c3)CCCCC5)CC2)cc1,x,-15%,u,u,x,27%
COc1ccccc1C1/C(=C(\O)c2ccc3c(c2)OCCO3)C(=O)C(=O)N1Cc1cccnc1 (centres undefined),x,u,u,50µM*,-2,1%[57 µM]
C/C(=N\N1C(=O)c2ccccc2NC1c1ccco1)c1ccccc1O (centres undefined),x,71µM*,-45%,u,-10,u
Cc1ccc(NC(=O)c2cc(S(=O)(=O)NC3CCCCCC3)ccc2F)cc1F,x,4%,10%[59 µM],-14%,x,22%
CC(C)Sc1oc(-c2ccco2)nc1S(=O)(=O)c1ccc(F)cc1,6,-20%,10µM*,u,-3,21%
Cc1ccc(S(=O)(=O)n2nc(OC(=O)c3c(-c4ccccc4Cl)noc3C)cc2N)cc1,0,u,-13%[2.33 µM],u,-22,-23%
CC(=O)c1cccc(NS(=O)(=O)c2ccc3[nH]c4c(c3c2)CCCCCC4)c1,x,-27%,u,u,x,3%[57 µM]
COc1cc(Cc2cc(OC)c(O)c(OC)c2)cc(OC)c1O,0,x,x,x,-5,x
Cc1nnsc1C(=O)Oc1ccc(C(C)C)cc1,x,120%,1%[59 µM],51%,x,60%
COC(=O)Nc1ccc2c(c1)OCO2,-8,-31%,u,-29%,-1,4%
